Assay outcomes as filed in PubChem.
The list is not random: actives were taken first. Their share in the collection is about 1.1%.
RPL19A-GFP yeast = yeast TOR pathway RPL19A-GFP modulation. S. cerevisiae RPL19A-GFP strain, flow cytometry, 3 h; hits give low values. percent response vs DMSO, % at 10 µM. hit rate 0.3% among 330,000. AID 2025;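 active = percent response vs DMSO below 50%; inconclusive = fewer than 70 events counted for the yeast strain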;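 also: median channel GFP fluorescence of the barcoded RPL19A-GFP strain; lower means less RPL19A-GFP as with rapamycin TOR inhibition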
VLA-4 inh = inhibition in a human VLA-4 binding assay; hit rate 0.2% among 330,000; AID 2557; inhibition, % (about 7 µM as worked out from the volumes in the protocol); VLA-4 expressing cells, ligand binding flow cytometry; P13612; in the data active = inhibition above about 50%
CIT2-GFP yeast = alters CIT2-GFP fluorescence in TOR pathway yeast screen; S. cerevisiae CIT2-GFP strain, flow cytometry, 3 h; 100 means same as DMSO wells; GFP response vs DMSO, % at 10 µM; hit rate 0.065% among 320,000; AID 2029;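 active = GFP response relative to DMSO above a set limit, near the screen mean plus 3 SD, cut at about 150% in these data; inconclusive = Fewer than 70 cells measured for a yeast strain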;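 also: ratio of well median GFP fluorescence to mean of DMSO wells on the plate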
LAP4 TOR yeast = alters LAP4-GFP fluorescence in TOR pathway yeast screen; S. cerevisiae LAP4-GFP multiplex, flow cytometry GFP, 3 h; median GFP as percent of DMSO wells; GFP response vs DMSO, % at 10 µM; hit rate 0.34% among 320,000;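 active = GFP response vs DMSO above a set limit, about the screen mean plus 3 SD, cut at about 150% in these data; inconclusive = under 70 cell events counted for the yeast strain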
MEP2 TOR yeast = yeast TOR pathway MEP2-GFP modulation | AID 2016 | hit rate 0.51% among 330,000 | GFP response vs DMSO, % at 10 µM | S. cerevisiae MEP2-GFP strain, flow cytometry GFP, 3 h; 100% = DMSO control level;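 active = GFP response versus DMSO above a set limit, roughly screen mean plus 3 SD, cut at about 180% in these data; inconclusive = fewer than 70 cells counted for a yeast strain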;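 also: median GFP fluorescence of the barcode-gated MEP2-GFP cells per well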
AGP1 TOR yeast = modulators of TOR pathway AGP1-GFP in S. cerevisiae. S. cerevisiae AGP1-GFP multiplex flow cytometry, 3 h; GFP as percent of DMSO wells. GFP response vs DMSO, % at 10 µM. hit rate 0.02% among 320,000;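 active = GFP response relative to DMSO above a set limit, near screen average plus 3 SD, cut at about 150% in these data; inconclusive = fewer than 70 cells counted for the yeast strain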;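 also: median GFP channel fluorescence of the gated AGP1 strain per well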
Hits are given with their value; [ ] = dose if it differs, or a comment.

For O=C(Nc1cccc(O)c1)c1c(O)c2ccccc2[nH]c1=O the results were RPL19A-GFP yeast inactive, VLA-4 inh inactive, CIT2-GFP yeast inactive, LAP4 TOR yeast inactive, MEP2 TOR yeast inactive and AGP1 TOR yeast inactive.
Screening COc1cc(OC)cc(-c2c(-c3cccs3)c3cc(-c4ccc(C(N)=O)cc4)ccc3n2C)c1 returned RPL19A-GFP yeast inactive, VLA-4 inh inactive, CIT2-GFP yeast inactive, LAP4 TOR yeast inactive, MEP2 TOR yeast inactive and AGP1 TOR yeast inactive.
C/C(=N\NC(=O)COc1ccccc1-c1ccccc1)c1ccccn1 was read as RPL19A-GFP yeast inactive, VLA-4 inh inactive, CIT2-GFP yeast inactive, LAP4 TOR yeast 171, MEP2 TOR yeast inactive and AGP1 TOR yeast inactive.
For Cc1onc(-c2ccccc2)c1C(=O)NC(=S)NNC(=O)c1ccco1 the results were RPL19A-GFP yeast inactive, VLA-4 inh inactive, CIT2-GFP yeast inactive, LAP4 TOR yeast 158, MEP2 TOR yeast inactive and AGP1 TOR yeast inactive.
`CCCc1cc(NCCN(C)C)n2c(nc3ccccc32)c1C#N` gave RPL19A-GFP yeast inactive, VLA-4 inh inactive, CIT2-GFP yeast inactive, LAP4 TOR yeast inactive, MEP2 TOR yeast inactive and AGP1 TOR yeast inactive.
Screening COc1ccc(NC(=O)CSc2n[nH]c(-c3ccccn3)n2)cc1 returned RPL19A-GFP yeast 37[may fluoresce violet], VLA-4 inh inactive, CIT2-GFP yeast inconclusive, LAP4 TOR yeast inactive, MEP2 TOR yeast 314[may fluoresce violet] and AGP1 TOR yeast inconclusive.
Screening Nc1ncnc2c1CCC2 returned RPL19A-GFP yeast inactive, VLA-4 inh inactive, CIT2-GFP yeast inconclusive, LAP4 TOR yeast inactive, MEP2 TOR yeast 213[may fluoresce violet] and AGP1 TOR yeast inactive.
COc1cc(NC(=O)CN2C(=O)COc3ccc(S(=O)(=O)N4CCOCC4)cc32)cc(OC)c1 was read as RPL19A-GFP yeast inactive, VLA-4 inh inactive, CIT2-GFP yeast inactive, LAP4 TOR yeast inactive, MEP2 TOR yeast inactive and AGP1 TOR yeast inactive.
For CC(=O)Nc1cccc(NC(=O)CSc2nc(C3CC3)nc3ccccc23)c1 the results were RPL19A-GFP yeast inactive, VLA-4 inh inactive, CIT2-GFP yeast inactive, LAP4 TOR yeast inactive, MEP2 TOR yeast inactive and AGP1 TOR yeast inactive.
Cc1cccc(NC(=O)CS(=O)(=O)c2cn(CC(=O)N3CCOCC3)c3ccccc23)c1 was read as RPL19A-GFP yeast 42.5[may fluoresce violet], VLA-4 inh inactive, CIT2-GFP yeast inconclusive, LAP4 TOR yeast inactive, MEP2 TOR yeast 187.1[may fluoresce violet] and AGP1 TOR yeast inconclusive.
For Cc1cc(C)c2c(N)c3ccccc3nc2n1 the results were RPL19A-GFP yeast 15[may fluoresce violet], VLA-4 inh inactive, CIT2-GFP yeast inconclusive, LAP4 TOR yeast inactive, MEP2 TOR yeast inactive and AGP1 TOR yeast inactive.
Screening C=CCN1C(=O)c2ccccc2NC1c1cc(Br)cs1 (centres undefined) returned RPL19A-GFP yeast inactive, VLA-4 inh inactive, CIT2-GFP yeast inconclusive, LAP4 TOR yeast inactive, MEP2 TOR yeast 279[may fluoresce violet] and AGP1 TOR yeast inactive.
For Cc1ccc2[nH]cc(C(=O)NCc3cccs3)c(=O)c2c1 the results were RPL19A-GFP yeast inactive, VLA-4 inh inactive, CIT2-GFP yeast inactive, LAP4 TOR yeast inactive, MEP2 TOR yeast inactive and AGP1 TOR yeast inactive.
`c1ccc(Nc2nc(NCC3CCCO3)c3ccccc3n2)cc1` (centres undefined) gave RPL19A-GFP yeast inactive, VLA-4 inh inactive, CIT2-GFP yeast inactive, LAP4 TOR yeast inactive, MEP2 TOR yeast inactive and AGP1 TOR yeast inactive.
`Cc1ccc(S(=O)(=O)N2CCCC2)cc1C(=O)NCC(C)(C)N1CCOCC1` gave RPL19A-GFP yeast inactive, VLA-4 inh inactive, CIT2-GFP yeast inactive, LAP4 TOR yeast inactive, MEP2 TOR yeast inactive and AGP1 TOR yeast inactive.
For COc1cccc(-c2nc(CS(=O)(=O)CC(=O)Nc3ccc(C(C)=O)cc3)c(C)o2)c1 the results were RPL19A-GFP yeast inactive, VLA-4 inh inactive, CIT2-GFP yeast inactive, LAP4 TOR yeast inactive, MEP2 TOR yeast inactive and AGP1 TOR yeast inactive.
Screening COCCNC(=O)C(c1ccc(C)cc1)N(Cc1ccccc1)C(=O)CCC(=O)Nc1ccccn1 (centres undefined) returned RPL19A-GFP yeast inactive, VLA-4 inh inactive, CIT2-GFP yeast inactive, LAP4 TOR yeast inactive, MEP2 TOR yeast inactive and AGP1 TOR yeast inactive.
CC1CCN(C(=O)C(C)NCc2ccc(F)cc2)CC1 (centres undefined) was read as RPL19A-GFP yeast inactive, VLA-4 inh inactive, CIT2-GFP yeast inactive, LAP4 TOR yeast inactive, MEP2 TOR yeast inactive and AGP1 TOR yeast inactive.
